TDP1 cell noCPT = qHTS for Inhibitors of human tyrosyl-DNA phosphodiesterase 1 (TDP1): qHTS in cells in absence of CPT; DT40 Tdp1-/- hTDP1 cells, no CPT, ATP luminescence, 48 h; AID 686978, 2013; actives 15% (n = 420,000); Potency, µM (titrated, usually from 46.2 µM), hits mostly inhibitors; note: nearly all actives have a fitted effect of over 55% in size
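Compound effects on proliferation are scored in DT40 Tdp1-/-;hTDP1 cells in the absence of CPT. ATP levels (CellTiter-Glo luminescence) are recorded after a ≥48 hr, 37 °C incubation.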
VP16 counter = VP16 counterscreen qHTS for inhibitors of ROR gamma transcriptional activity | Drosophila S2 Gal4-VP16 UAS-luciferase, luminescence, 20 h | Potency, µM (titrated, usually from 53.6 µM), actives largely listed as inhibitors | actives 3.5% (n = 310,000);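 note: Gal4-VP16 expression switched on by copper sulfate through the metallothionein promoter; nearly all actives have a fitted effect of over 50% in size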
DT40 TDP1 CPT = qHTS for Inhibitors of human tyrosyl-DNA phosphodiesterase 1 (TDP1): qHTS in cells in presence of CPT. actives 12% (n = 420,000). chicken DT40 Tdp1-/-;hTDP1 cells + 20 nM CPT, ATP luminescence, 48 h. Potency, µM (highest dose often 46.2 µM), most hits filed as inhibitors; note: nearly all actives have a fitted effect of over 55% in size
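Chicken DT40 Tdp1-/- cells stably complemented with human TDP1 were seeded at 400 cells/well in medium containing 20 nM camptothecin, exposed to pin-transferred compounds, and grown at 37 °C for at least 48 hr. Viability was read as ATP luminescence.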
TDP1 block = qHTS Assay for Inhibitors of Tyrosyl-DNA Phosphodiesterase (TDP1); recombinant TDP1, AlphaScreen DNA substrate cleavage; Potency, µM (top dose mostly 130 µM), usual class: inhibitors; actives 0.28% (n = 350,000); AID 485290, 2010; note: nearly all actives have a fitted effect of over 40% in size
Target sequence (Q9NUW8 whole entry, looked up): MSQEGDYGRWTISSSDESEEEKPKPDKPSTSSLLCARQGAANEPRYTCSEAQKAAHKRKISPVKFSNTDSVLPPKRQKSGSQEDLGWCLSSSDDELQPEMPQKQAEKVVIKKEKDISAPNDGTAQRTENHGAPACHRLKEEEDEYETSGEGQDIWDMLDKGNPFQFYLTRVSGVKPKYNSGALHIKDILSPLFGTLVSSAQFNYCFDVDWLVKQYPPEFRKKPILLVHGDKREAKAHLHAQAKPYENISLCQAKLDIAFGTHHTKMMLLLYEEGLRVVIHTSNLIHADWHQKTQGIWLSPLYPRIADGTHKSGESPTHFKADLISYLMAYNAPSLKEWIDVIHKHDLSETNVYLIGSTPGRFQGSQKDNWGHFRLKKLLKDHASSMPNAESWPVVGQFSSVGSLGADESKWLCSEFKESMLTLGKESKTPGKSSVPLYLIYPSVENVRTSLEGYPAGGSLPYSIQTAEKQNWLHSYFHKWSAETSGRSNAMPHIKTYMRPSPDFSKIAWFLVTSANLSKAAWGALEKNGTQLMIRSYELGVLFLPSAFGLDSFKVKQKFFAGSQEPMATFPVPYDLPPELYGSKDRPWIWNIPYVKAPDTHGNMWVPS
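Compounds were preincubated with Tdp1 (1 nM final) for 15 min at room temperature before substrate (15 nM final) started a 5 min reaction; beads (10 ug/ml final) were then added for 10 min before AlphaScreen detection.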
RORg inh = qHTS for inhibitors of ROR gamma transcriptional activity; Drosophila S2 Gal4-RORgamma UAS-luciferase reporter, 20 h; Potency, µM (highest dose often 53.6 µM), usual class: inhibitors; actives 5.4% (n = 310,000); note: nearly all actives have a fitted effect of over 60% in size
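ROR gamma transcriptional activity was tracked as Gal4-UAS luciferase output in stably transfected Drosophila Schneider cells, with compound added 1 hr before 700 uM copper sulfate induction and a 20 hr ambient-temperature incubation.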
Numbers stand for hits; - = inactive; ? = inconclusive; . = no result shown; ! = not active in a repeat; [ ] = dose if it differs, or a comment. A selection: hits, their analogues and other compounds. The true share with any hit is near 19%. Calls come from the whole dose curve; as a rule, active = well fitted curve in the direction sought with a large enough effect; inconclusive = small, poorly fitted or top-dose-only effect, or another doubt; inactive = no such curve, though single readings can be large; an effect the other way counts as inactive or inconclusive.

SMILES	TDP1 cell noCPT	VP16 counter	DT40 TDP1 CPT	TDP1 block	RORg inh
COc1cccc(NC(=O)CN(C)CC(=O)Nc2ccc(C)cc2Cl)c1	13µM	-	?	-	-
O=C(CC1Nc2ccccc2NC1=O)NCCCN1CCCCCC1 (stereo not drawn)	-	-	-	-	-
COc1ccc(C(C(=O)NC2CCCCC2)N(C(=O)CCl)c2ccc(Cl)cc2)cc1 (stereo not drawn)	-	?	1µM	-	?
COc1ccc2c(c1OC)C(=O)N(c1ccc3c(c1)CCC3)C2=O	-	-	-	-	-
Brc1c(OCCOCCn2cncn2)ccc2ccccc12	25.9µM	.	?	-	-[0.365 µM]
CCOC(=O)c1c(S(=O)(=O)N2CCCC(C(=O)Nc3ccc(C)cn3)C2)c(C)n(C)c1C (stereo not drawn)	?	-	?	-	-
CCOc1ccc(CCNC(=O)c2cc3c(=O)oc4ccc(C)cc4c3s2)cc1OCC	?	.	13µM	-	.
CC[C@]12c3[nH]c4cc(CCC(=O)N(C)C)ccc4c3CCN1C(=O)[C@@H](CC(=O)NCc1cccc(C(F)(F)F)c1)C[C@@H]2C(=O)N1CCN(C(=O)c2ccco2)CC1	?	.	21µM	-	.
O=C(O)c1ccc2c(c1)S(=O)(=O)c1ccccc1C2=O	-	-	-	.	-
O=C(c1cccc(S(=O)(=O)N2CCCCC2)c1)N1CCc2ccccc21	?	-	?	-	?
Cc1ccc(C2C3=C(CC(C)(C)CC3=O)N=C3c4ccccc4C(=O)C32)cc1 (stereo not drawn)	18µM	-	?	-	-[10 µM]
CC(C)(O)C#Cc1ccc(N2C(c3ccsc3)=Cc3ccc(F)cc3C2c2c[nH]c3ccc(C#N)cc23)cc1 (stereo not drawn)	?	.	5.17µM	.	.
Cn1c(/N=C/c2ccc3c(c2)OCO3)nc2ccccc21	-	-	-	-	-
CCCS(=O)(=O)N1CCN(S(=O)(=O)c2ccccc2[N+](=O)[O-])CC1	-	-	-	-	-
O=S(=O)(NCc1cccnc1)c1ccc2ccccc2c1	20.6µM	-	?	-[0.0935 µM]	?
CCS(=O)(=O)NCCc1csc2nc(-c3ccc(C)cc3)nn12	?	.	16.4µM	-	.
CC1(C)Cc2nc3sc4c(OCc5ccccc5)ncnc4c3cc2CO1	18µM	-	?	-	-
CC(C)CCN(C(=O)Cc1ccc(Cl)c(Cl)c1)c1c(N)n(Cc2ccccc2)c(=O)[nH]c1=O	26µM	-	?	-	-
COC(=O)CNC(c1ccccc1)c1cc(Br)ccc1NS(=O)(=O)c1ccc(C)cc1 (stereo not drawn)	?	-	?	-	?
Cc1ccc(N=c2oc3cc(O)ccc3cc2C(N)=O)cc1	7.3µM	0.89µM	8.2µM	-	0.89µM
Cc1ccc(NC(=O)CCNS(=O)(=O)c2ccc3c(c2)CCC(=O)N3)cc1F	?	-	-	.	-
CC(=O)Nc1ccc(NC(=O)C2CCCN2C(=O)Nc2cccc(F)c2)cc1 (stereo not drawn)	-	-	-	.	-
CCn1nc(C(=O)N[C@@H](CCSC)c2nc3ccccc3[nH]2)c2ccccc2c1=O	-	?	-	-	?
COC(=O)c1ccc(CNC(=O)C2CCC(=O)N(CCc3ccccn3)C2)cc1 (stereo not drawn)	-	.	-	.	.
Cc1ccc(NC(=O)C2C(c3ccccc3)C=CC(c3ccccc3)C2C(=O)O)cc1 (stereo not drawn)	21µM	-	29µM	-	?
SMILES	TDP1 cell noCPT	VP16 counter	DT40 TDP1 CPT	TDP1 block	RORg inh
COc1ccc2[nH]c(C)c(CCNC(=S)Nc3cc(C)ccc3C)c2c1	9.2µM	?	8.2µM	-	5µM
CC(C)Nc1ncnc2c1cnn2-c1ccccc1	?	14µM	-	-	?
CC1(OC(=O)CCc2ccccc2)C(=O)C=C2C=C(c3ccc(C#N)cc3)N(Cc3ccccc3)C=C2C1=O (stereo not drawn)	?	-	18µM	-[12.3 µM]	-
COc1ccc(NC(=O)Cn2nnc(-c3ccccc3NS(=O)(=O)c3ccccc3)n2)cc1	18µM	?	23µM	-	-[10 µM]
CCc1ccc(CCOc2ccc(CC3SC(=O)NC3=O)cc2)nc1 (stereo not drawn)	?	-	20.6µM!	-	-
Cc1nn(-c2ccccc2)c(C)c1C(=O)OCC(=O)Nc1ccccc1F	-	.	?	-	.
Fc1cccc(Cc2c(-c3cccc(Br)c3)nc3c(Cl)cc(C(F)(F)F)cn23)c1	-	.	-	.	.
Cc1cccc(NC(=S)NC(=O)c2cccs2)n1	-	?	-	-	3.5µM
N=c1oc2ccc(Cl)cc2cc1C(=O)NC1CCCCCC1	21µM	-	26µM	-	?

Assay outcomes as filed in PubChem BioAssay.
